Reference: PubChem BioAssay (NCATS)
Inconclusive results are not listed. Activity calls are given as the source filed them. The call rests on the fitted dose curve; in most records, active means well fitted curve in the direction sought with a large enough effect; inconclusive means small, poorly fitted or top-dose-only effect, or another doubt; inactive means no such curve, though single readings can be large; an effect the other way counts as inactive or inconclusive.

What was measured:
WaGa = test: qHTS assay to identify novel small-molecules to repurpose for Merkel cell carcinoma treatment (AID 1296009); conditions: MCC and control cell lines, CellTiter-Glo viability, 72 h; series mostly up to 46 µM; further: nearly all actives have a fitted effect of over 60% in size
Method in brief: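 Cell viability measured by CellTiter-Glo following 72 hr compound treatment at 37 degree celsius, with NPC and MIPE libraries tested in 8- and 11-point concentration series.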

C33A = test: Primary qHTS to identify gynecologic anti-cancer compounds using libraries of approved drugs and bioactive compounds (AID 1345084); conditions: Gynecologic cancer cell panel viability, ATPlite luminescence, 48 h; series mostly up to 57.5 µM; further: nearly all actives have a fitted effect of over 55% in size
Method in brief: (§1)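 Cytotoxicity screen measuring ATP content by luciferase luminescence. Each compound is applied at five concentrations for 48 h at 37 C with 5% CO2.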

CASKI = test: as above; conditions: Gynecologic cancer cell panel viability, ATPlite luminescence, 48 h; series mostly up to 57.5 µM
Method in brief: as §1

Es-2 = test: as above; conditions: Gynecologic cancer cell panel viability, ATPlite luminescence, 48 h; series mostly up to 57.5 µM
Method in brief: as §1

HeLa = test: as above; conditions: Gynecologic cancer cell panel viability, ATPlite luminescence, 48 h; series mostly up to 57.5 µM
Method in brief: as §1

Hek293T = test: as above; conditions: Gynecologic cancer cell panel viability, ATPlite luminescence, 48 h, control line for the selectivity index; series mostly up to 57.5 µM
Method in brief: as §1

JEG-3 = test: as above; conditions: Gynecologic cancer cell panel viability, ATPlite luminescence, 48 h; series mostly up to 57.5 µM
Method in brief: as §1

OV90 = test: as above; conditions: Gynecologic cancer cell panel viability, ATPlite luminescence, 48 h; series mostly up to 57.5 µM
Method in brief: as §1

PA-1 = test: as above; conditions: Gynecologic cancer cell panel viability, ATPlite luminescence, 48 h; series mostly up to 57.5 µM
Method in brief: as §1

CAOV3 = test: as above; conditions: Gynecologic cancer cell panel viability, ATPlite luminescence, 48 h; series mostly up to 57.5 µM
Method in brief: as §1

Measured: Potency

O=C(NCC(O)CO)c1c(I)c(C(=O)NCC(O)CO)c(I)c(N(CCO)C(=O)CO)c1I (stereo not drawn)
not listed: CAOV3
inactive: all other assays above

Cc1c(Cn2ccnc2)c2ccccc2n1CCC(=O)O
not listed: CAOV3
inactive: all other assays above

Cc1onc(-c2ccccc2)c1-c1ccc(S(N)(=O)=O)cc1
not listed: C33A
inactive: all other assays above

CC(=O)Nc1ccc(C(=O)O)cc1
not listed: CAOV3
inactive: all other assays above

CC1CC(OC(=O)c2ccccc2O)CC(C)(C)C1 (stereo not drawn)
not listed: CAOV3
inactive: all other assays above

O=C(O)Cc1cn(-c2ccccc2)nc1-c1ccc(Cl)cc1
not listed: CAOV3
inactive: all other assays above

CC(=O)N[C@@H](Cc1ccc(O)cc1)C(=O)O
not listed: CAOV3
inactive: all other assays above

CCN(CC)C(=O)c1cccc(C)c1
not listed: CAOV3
inactive: all other assays above

Cc1cc(C)c(NC(=O)CN(CC(=O)O)CC(=O)O)c(C)c1Br
not listed: CAOV3
inactive: all other assays above

CC(=O)N(CC(O)CN(C(C)=O)c1c(I)c(C(=O)NCC(O)CO)c(I)c(C(=O)NCC(O)CO)c1I)c1c(I)c(C(=O)NCC(O)CO)c(I)c(C(=O)NCC(O)CO)c1I (stereo not drawn)
not listed: CAOV3
inactive: all other assays above

OCc1ccc(Cl)cc1Cl
not listed: CAOV3
inactive: all other assays above

CCc1nnc(NS(=O)(=O)c2ccc(N)cc2)s1
not listed: CAOV3
inactive: all other assays above

CC[N+](CC)(CC(=O)Nc1c(C)cccc1C)Cc1ccccc1
not listed: CAOV3
inactive: all other assays above

COc1cc(O)cc(O)c1
not listed: CAOV3
inactive: all other assays above

CCC(C)(CN(C)C)OC(=O)c1ccccc1 (stereo not drawn)
not listed: CAOV3
inactive: all other assays above

CCOC(N)=O
not listed: CAOV3
inactive: all other assays above

CN(C(=O)c1c(O)c2ccccc2n(C)c1=O)c1ccccc1
not listed: CAOV3
inactive: all other assays above
